# Reference: PubChem BioAssay (Tox21)
# Inconclusive results are not listed. Where a call stands in place of a potency, no number is given. Some structures have more than one record in an assay (separate samples or runs), and their calls can disagree. Activity calls are given as the source filed them. Calls come from the whole dose curve.
# Tests used:
# [1] = target: Acetylcholinesterase (Homo sapiens) (UniProt P22303); assay: Acetylcholinesterase (AChE) small molecule antagonists: colormetric cell-based qHTS assay (AID 1347395); note: nearly all actives have a fitted effect of over 30% in size; note: potency is the fitted concentration of half-maximal effect
# Sequence of Acetylcholinesterase (Homo sapiens) (P22303 whole entry, looked up): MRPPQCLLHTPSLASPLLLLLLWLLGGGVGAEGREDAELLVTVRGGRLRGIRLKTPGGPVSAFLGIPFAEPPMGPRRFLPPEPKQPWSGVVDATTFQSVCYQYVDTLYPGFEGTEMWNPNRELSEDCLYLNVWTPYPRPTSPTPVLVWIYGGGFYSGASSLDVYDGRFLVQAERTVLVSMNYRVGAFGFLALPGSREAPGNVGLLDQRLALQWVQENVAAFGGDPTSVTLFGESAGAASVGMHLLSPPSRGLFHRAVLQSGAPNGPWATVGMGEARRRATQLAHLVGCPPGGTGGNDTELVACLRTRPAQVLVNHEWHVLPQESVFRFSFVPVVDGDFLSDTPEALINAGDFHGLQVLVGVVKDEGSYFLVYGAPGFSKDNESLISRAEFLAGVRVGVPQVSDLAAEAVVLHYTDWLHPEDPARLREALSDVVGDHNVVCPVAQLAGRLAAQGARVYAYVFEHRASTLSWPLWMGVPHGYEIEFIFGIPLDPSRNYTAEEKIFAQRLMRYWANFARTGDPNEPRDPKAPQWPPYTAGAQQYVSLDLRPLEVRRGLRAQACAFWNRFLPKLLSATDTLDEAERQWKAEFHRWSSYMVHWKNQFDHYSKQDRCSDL
# Procedure, shortened: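 After overnight attachment at 37 C, SH-SY5Y cells get 30 min compound exposure; detection cocktail (acetylthiocholine, DTNB) then incubates 90 min at 37 C, and absorbance reflects AChE-generated thiocholine.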
# [2] = target: Acetylcholinesterase (Homo sapiens) (UniProt P22303); assay: Acetylcholinesterase (AChE) small molecule antagonists: enzyme-based qHTS assay (AID 1347397); settings: Potency: AChE enzyme activity inhibition; outcome: AChE enzyme activity inhibition; note: nearly all actives have a fitted effect of over 55% in size; note: potency is the fitted concentration of half-maximal effect
# Procedure, shortened: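 rhAChE 50 mU/mL (dispensed) + cpd or DMSO, 30 min RT; add DTNB/acetylthiocholine cocktail, 10 min RT; colorimetric thiocholine readout. qHTS, 1536-well format.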
# [3] = target: Acetylcholinesterase (Homo sapiens) (UniProt P22303); assay: Acetylcholinesterase (AChE) small molecule antagonists: fluorescence cell-based qHTS assay (AID 1347398); settings: Potency: AChE activity; outcome: AChE activity; note: nearly all actives have a fitted effect of over 50% in size; note: potency is the fitted concentration of half-maximal effect
# Procedure, shortened: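 Read-out is Thiolite Green fluorescence at Ex/Em = 490/520 nm, formed by reaction with thiocholine released when cellular AChE in SH-SY5Y cells hydrolyzes acetylthiocholine. Compounds were preincubated 30 min at 37 C before substrate.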
# [4] = target: Acetylcholinesterase (Homo sapiens) (UniProt P22303); assay: Acetylcholinesterase (AChE) small molecule antagonists: enzyme-based qHTS assay with human liver microsomes (AID 1347399); settings: Potency: qHTS inhibition; outcome: qHTS inhibition; note: nearly all actives have a fitted effect of over 60% in size
# Procedure, shortened: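 Recombinant human AChE (50 mU/mL in the enzyme mix) and human liver microsomes (0.25 mg/mL final) were preincubated with compound and NADPH (0.25 mg/mL final) for 30 min at 37 C. Acetylthiocholine/DTNB was then added; thiocholine was read colorimetrically after 10 min at room temperature.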
structure (smiles),measurement,setting,value
N#Cc1cc(NC(=O)C(=O)O)c(Cl)c(NC(=O)C(=O)O)c1,Potency,[1],inactive
same,Potency,[2],inactive
same,Potency,[3],inactive
same,Potency,[4],inactive
C=Cc1ccc(OC(C)=O)cc1,Potency,[1],inactive
same,Potency,[2],inactive
same,Potency,[3],inactive
same,Potency,[4],inactive
c1cnc2c(n1)CCCC2,Potency,[1],inactive
same,Potency,[2],inactive
same,Potency,[3],inactive
same,Potency,[4],inactive
CC1=NN(c2ccccc2)C(=O)C1,Potency,[1],inactive
same,Potency,[2],35.8 µM (active) and inactive
same,Potency,[3],5.06 µM (active) and inactive
same,Potency,[4],inactive
Nc1ccc(O)c(C(=O)O)c1,Potency,[1],inactive
same,Potency,[2],inactive
same,Potency,[3],inactive
same,Potency,[4],inactive
CC[C@]12CCCN3CCc4c(n(c5ccccc45)C(=O)C1)[C@@H]32,Potency,[1],inactive
same,Potency,[2],inactive
same,Potency,[3],inactive
same,Potency,[4],inactive
COc1cccc2c1C(=O)c1c(O)c3c(c(O)c1C2=O)C[C@@](O)(C(=O)CO)C[C@@H]3O[C@H]1C[C@H](N)[C@H](O)[C@H](C)O1,Potency,[1],8.71 µM (active)
same,Potency,[2],inactive
same,Potency,[3],inactive
same,Potency,[4],inactive
NC(N)=NCCN1CCCCCCC1,"activity, negative = inhibition",[1],6.69% [at 0.435 µM] (inactive)
same,"activity change, negative = inhibition",[2],0% [at 0.435 µM] (inactive)
same,"activity change, negative = inhibition",[3],3.67% [at 0.439 µM] (inactive)
same,"activity change, negative = inhibition",[4],-0.084% [at 0.435 µM] (inactive)
O=C(O)Cc1csc(-c2ccc(Cl)cc2)n1,Potency,[1],inactive
same,Potency,[2],inactive
same,Potency,[3],inactive
same,Potency,[4],inactive
CC(C)CC(=O)O,Potency,[1],inactive
same,Potency,[2],inactive
same,Potency,[3],inactive
same,Potency,[4],inactive
CC(C)(Oc1ccc(CCNC(=O)c2ccc(Cl)cc2)cc1)C(=O)O,Potency,[1],inactive
same,Potency,[2],inactive
same,Potency,[3],inactive
same,Potency,[4],inactive
NC(=O)Cc1cccc(C(=O)c2ccccc2)c1N,Potency,[1],inactive
same,Potency,[2],inactive
same,Potency,[3],inactive
same,Potency,[4],inactive
C/C=C/c1ccc(OC)c(OC)c1,Potency,[1],inactive
same,Potency,[2],inactive
same,Potency,[3],inactive
same,Potency,[4],inactive
C/C=C(/C(=C/C)c1ccc(O)cc1)c1ccc(O)cc1,Potency,[1],inactive
same,Potency,[2],inactive
same,Potency,[3],inactive
same,Potency,[4],inactive
C=C1CC/C=C(\C)CC[C@@H]2[C@@H]1CC2(C)C,Potency,[1],inactive
same,Potency,[2],inactive
same,Potency,[3],inactive
same,Potency,[4],inactive
CCCCCCCC(=O)O,Potency,[1],inactive
same,Potency,[2],inactive
same,Potency,[3],inactive
same,Potency,[4],inactive
CC1CCC(C(C)C)C(O)C1 (stereo not given),Potency,[1],inactive
same,Potency,[2],inactive
same,Potency,[3],inactive
same,Potency,[4],inactive
O=C1OC2(c3ccc(O)cc3Oc3cc(O)ccc32)c2ccccc21,Potency,[1],inactive
same,Potency,[2],inactive
same,Potency,[3],inactive
same,Potency,[4],inactive
CCCCCC#CC(=O)OC,Potency,[1],inactive
same,Potency,[2],inactive
same,Potency,[3],inactive
same,Potency,[4],inactive
CN=C(NC#N)NCCSCc1nc[nH]c1C,Potency,[1],inactive
same,Potency,[2],inactive
same,Potency,[3],inactive
same,Potency,[4],inactive
c1cnc2cc3c(cc2n1)C1CNCC3C1,Potency,[1],inactive
same,Potency,[2],inactive
same,Potency,[3],inactive
same,Potency,[4],inactive
CCC(=O)c1cccc(Cl)c1,Potency,[1],inactive
same,Potency,[2],inactive
same,Potency,[3],inactive
same,Potency,[4],inactive
CN(C)CCOC(C)(c1ccccc1)c1ccccn1 (stereo not given),Potency,[1],inactive
same,Potency,[2],inactive
same,Potency,[3],inactive
same,Potency,[4],inactive
CC/C=C\CCOC(C)OCC (stereo not given),Potency,[1],inactive
same,Potency,[2],inactive
same,Potency,[3],inactive
same,Potency,[4],inactive
CCN(CC#N)c1cccc(C)c1,Potency,[1],inactive
same,Potency,[2],inactive
same,Potency,[3],inactive
same,Potency,[4],inactive
C#CCN(C)CCCOc1ccc(Cl)cc1Cl,Potency,[1],inactive
same,Potency,[2],inactive
same,Potency,[3],inactive
same,Potency,[4],inactive
O=S(=O)(O)c1cccc2c(S(=O)(=O)O)cccc12,Potency,[1],inactive
same,Potency,[2],inactive
same,Potency,[3],inactive
same,Potency,[4],inactive
COc1ccc(N=[N+]([O-])c2ccc(OC)cc2)cc1,Potency,[1],inactive
same,Potency,[2],inactive
same,Potency,[3],inactive
same,Potency,[4],inactive
CCn1ccc(NS(=O)(=O)c2ccc(N)cc2)nc1=O,Potency,[1],inactive
same,Potency,[2],inactive
same,Potency,[3],inactive
same,Potency,[4],inactive
O=C(O)Cc1cccc(-c2cc(CCCCCCc3ccc(O[C@H]4O[C@H](CO)[C@@H](O)[C@H](O)[C@@H]4O)c(-c4cccc(CC(=O)O)c4)c3)ccc2O[C@H]2O[C@H](CO)[C@@H](O)[C@H](O)[C@@H]2O)c1,"activity, negative = inhibition",[1],1.5% [at 0.435 µM] (inactive)
same,"activity change, negative = inhibition",[2],1.01% [at 0.435 µM] (inactive)
same,"activity change, negative = inhibition",[3],5.75% [at 0.439 µM] (inactive)
same,"activity change, negative = inhibition",[4],-1.17% [at 0.435 µM] (inactive)
CC(=O)OC1CCC(C(C)(C)C)CC1 (stereo not given),Potency,[1],inactive
same,Potency,[2],inactive
same,Potency,[3],inactive
same,Potency,[4],inactive
CCCCC(=O)O[C@]1(C(=O)CO)[C@@H](C)C[C@H]2[C@@H]3CCC4=CC(=O)C=C[C@]4(C)[C@@]3(F)[C@@H](O)C[C@@]21C,Potency,[1],inactive
same,Potency,[2],inactive
same,Potency,[3],inactive
same,Potency,[4],inactive
NNCCc1ccccc1,Potency,[1],inactive
same,Potency,[2],inactive
same,Potency,[3],inactive
same,Potency,[4],inactive
CC#C[C@]1(O)CC[C@H]2[C@@H]3CCC4=CC(=O)CCC4=C3[C@@H](c3ccc(N(C)C)cc3)C[C@@]21C,Potency,[1],inactive
same,Potency,[2],inactive
same,Potency,[3],inactive
same,Potency,[4],inactive
CNC[C@H](O)[C@@H](O)[C@H](O)[C@H](O)CO,Potency,[1],inactive
same,Potency,[2],inactive
same,Potency,[3],inactive
same,Potency,[4],inactive
CC(C)=CCCC(C)CCO (stereo not given),Potency,[1],inactive
same,Potency,[2],inactive
same,Potency,[3],inactive
same,Potency,[4],inactive
C=C(C)c1cccc(C(C)(C)N=C=O)c1,Potency,[1],inactive
same,Potency,[2],inactive
same,Potency,[3],inactive
same,Potency,[4],inactive
O=c1c(-c2ccc(O)cc2)coc2cc(O)cc(O)c12,Potency,[1],inactive
same,Potency,[2],inactive
same,Potency,[3],inactive
same,Potency,[4],inactive
O=[N+]([O-])c1ccccc1Nc1ccccc1,Potency,[1],inactive
same,Potency,[2],inactive
same,Potency,[3],inactive
same,Potency,[4],inactive
O=C(c1ccccc1)c1cc(Cl)ccc1O,Potency,[1],inactive
same,Potency,[2],inactive
same,Potency,[3],inactive
same,Potency,[4],inactive
O=C(O)CCC(=O)O,Potency,[1],inactive
same,Potency,[2],inactive
same,Potency,[3],inactive
same,Potency,[4],inactive
COC(C)(C)CCCC(C)CC=O (stereo not given),Potency,[1],inactive
same,Potency,[2],inactive
same,Potency,[3],inactive
same,Potency,[4],inactive
O=C1c2ccccc2C(=O)C1c1ccc2ccccc2n1,Potency,[1],inactive
same,Potency,[2],inactive
same,Potency,[3],inactive
same,Potency,[4],inactive
C=CC(O)CCCCC (stereo not given),Potency,[1],inactive
same,Potency,[2],inactive
same,Potency,[3],inactive
same,Potency,[4],inactive
CCOc1ccc(NC(C)=O)cc1,Potency,[1],inactive
same,Potency,[2],inactive
same,Potency,[3],inactive
same,Potency,[4],inactive
c1ccc2cc3c(ccc4ccccc43)cc2c1,Potency,[1],inactive
same,Potency,[2],inactive
same,Potency,[3],inactive
same,Potency,[4],inactive
c1ccc(OCCOc2ccccc2)cc1,Potency,[1],inactive
same,Potency,[2],inactive
same,Potency,[3],inactive
same,Potency,[4],inactive
CCCCC(CC)C(=O)OCCOCCOCCOC(=O)C(CC)CCCC (stereo not given),Potency,[1],inactive
same,Potency,[2],inactive
same,Potency,[3],inactive
same,Potency,[4],inactive
O=C(COc1ccc(Cl)cc1)N1CCN(Cc2ccc3c(c2)OCO3)CC1,Potency,[1],inactive
same,Potency,[2],inactive
same,Potency,[3],inactive
same,Potency,[4],inactive
CC(=O)N(O)CCCCCNC(=O)CCC(=O)N(O)CCCCCNC(=O)CCC(=O)N(O)CCCCCN,outcome,[1],inactive
same,outcome,[2],inactive
same,outcome,[3],inactive
same,outcome,[4],inactive
C=CCCCCCCCCC(=O)O,Potency,[1],inactive
same,Potency,[2],inactive
same,Potency,[3],inactive
same,Potency,[4],inactive
Cc1nnc(C(=O)NC(C)(C)c2nc(C(=O)NCc3ccc(F)cc3)c(O)c(=O)n2C)o1,Potency,[1],inactive
same,Potency,[2],inactive
same,Potency,[3],inactive
same,Potency,[4],inactive
CCN(CC)c1ccc(N=Nc2ccccc2)cc1,Potency,[1],inactive
same,Potency,[2],inactive
same,Potency,[3],inactive
same,Potency,[4],inactive
COC(=O)c1ccc2cc(C(=O)OC)ccc2c1,"activity, negative = inhibition",[1],3.17% [at 23.6 µM] (inactive)
same,"activity change, negative = inhibition",[2],-0.273% [at 23.6 µM] (inactive)
same,"activity change, negative = inhibition",[3],-7.2% [at 23.8 µM] (inactive)
same,"activity change, negative = inhibition",[4],-4.52% [at 23.6 µM] (inactive)
NCCOCCN,Potency,[1],inactive
same,Potency,[2],inactive
same,Potency,[3],inactive
same,Potency,[4],inactive
COc1ccccc1OCC(O)COC(N)=O (stereo not given),Potency,[1],inactive
same,Potency,[2],inactive
same,Potency,[3],inactive
same,Potency,[4],inactive
COC(=O)CCCC(=O)O,Potency,[1],inactive
same,Potency,[2],inactive
same,Potency,[3],inactive
same,Potency,[4],inactive
CCC(COC(=O)CCS)(COC(=O)CCS)COC(=O)CCS,Potency,[1],inactive
same,Potency,[2],inactive
same,Potency,[3],inactive
same,Potency,[4],inactive
CC(C)Cn1cnc2c1c(=O)n(C)c(=O)n2C,Potency,[1],inactive
same,Potency,[2],inactive
same,Potency,[3],inactive
same,Potency,[4],inactive
CCCCCCCCNC(C)C(O)c1ccc(SC(C)C)cc1 (stereo not given),Potency,[1],inactive
same,Potency,[2],inactive
same,Potency,[3],inactive
same,Potency,[4],inactive
